Assay results published in PubChem BioAssay AID1850 (Southern Research Specialized Biocontainment Screening …, 2009).
The campaign covered roughly 310,000 compounds. About 1,000 (0.32%) were called active. Not all results are given here. Measured potencies and affinities stand elsewhere. Unmarked numbers belong to inactive results. How the calls were made is not given here.

Experiment: PhoP regulon inhibitors, Salmonella typhi PhoP promoter GFP reporter, confirmatory (AID 1850);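 further: 0% = induced wells with vehicle and 100% = uninduced wells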
Conditions: fluorescence, 4 h, at 50 µM, stronger effect = higher value

SMILES	inhibition [%]
CC(/C=C/c1ccc2c(c1)OCO2)=N/NC(=O)COc1ccc(C)cc1	-7.1
CS(=O)(=O)c1ccc(Cl)c(NC(=O)COC(=O)/C=C/c2cnc3ccccc3n2)c1	5.47
O=C(Nc1nc(-c2cccs2)cs1)c1ccc(Cl)s1	-14
O=C(Nc1nc(-c2ccccn2)cs1)c1ncc(Cl)c(Cl)c1Cl	-0.4
Cc1csc(NC(=O)c2ccc(Br)s2)n1	11.7
O=C(Nc1nc(-c2ccccn2)cs1)c1ccco1	2.93
COC(=O)C(Cc1ccccc1)N1CCS(=O)(=O)CC1 (configuration not stated)	9.2
CCCCOc1ccc(/C(O)=C2/C(=O)C(=O)N(CCN(C)C)C2c2ccc(O)c(OC)c2)cc1 (configuration not stated)	-11.8
O=C(Nc1ccccn1)c1ccc2c(c1)S(=O)(=O)c1ccccc1C2=O	-0.07
COc1ccccc1CNc1cc(C)ccc1C	4.32
COc1ccc(CCN(Cc2nc3ccccc3c(=O)[nH]2)C(=O)C2CC2)cc1	-4.16
CN(C)CCCNC(=O)/C(=C\c1ccc(-c2ccc(Br)cc2)o1)NC(=O)c1ccccc1	22.2
CN(C)CCCNC(=O)/C(=C/c1ccc(-c2ccc([N+](=O)[O-])cc2)o1)NC(=O)c1ccccc1	8.87
Cc1ccc(C(=O)N/C(=C\c2ccc(-c3ccccc3[N+](=O)[O-])o2)C(=O)NCCCN(C)C)cc1	-1.46
CN(C)CCNC(=O)/C(=C/c1ccc(-c2cccc(Cl)c2)o1)NC(=O)c1ccccc1	20.4
Cc1ccc(C(=O)N/C(=C\c2ccc(-c3cccc([N+](=O)[O-])c3)o2)C(=O)NCCCN(C)C)cc1	16.2
Cc1ccc(C(=O)N/C(=C/c2ccc(-c3ccc([N+](=O)[O-])cc3)o2)C(=O)NCCCN(C)C)cc1	-1.29
Cn1c(=O)oc2cc(S(=O)(=O)NCc3ccccn3)ccc21	0.2
Cc1cc(C)cc(NC(=S)/N=C(\N)Nc2nc(C)c3ccccc3n2)c1	-5.71
Cc1ccc(COC(=O)c2ccc3ccccc3n2)cc1	-0.98
O=C(Cc1ccc(F)cc1)c1ccc(O)cc1O	-11.9
COc1ccc(CC(=O)c2ccc(O)cc2O)cc1	-0.72
C=CCOCCN1C(=O)C2C(c3ccccc3)C=CC(c3ccccc3)C2C1=O (configuration not stated)	5.25

SMILES	inhibition [%]
CCc1nnc(NC(=O)[C@@H]2CCCN2S(=O)(=O)c2ccc3c(c2)OCCO3)s1	-7.63
CN1CCN(CCCN2c3ccccc3Sc3ccc(C(F)(F)F)cc32)CC1	5.34
CN1CCN(CCC(=O)N2c3ccccc3Sc3ccc(Cl)cc32)CC1	-0.99
CN1CCCCC1CCN1c2ccccc2Sc2ccc(S(C)=O)cc21 (configuration not stated)	0.68
OCCN1CCN(CCCN2c3ccccc3Sc3ccc(Cl)cc32)CC1	4.15
CN1CCCC(CN2c3ccccc3Sc3ccccc32)C1 (configuration not stated)	-0.92
CN1CCN(CCCN2c3ccccc3Sc3ccc(S(=O)(=O)N(C)C)cc32)CC1	0.8
O=C(Nc1cccc(-n2cccn2)c1)C1CCCN(Cc2cccc(F)c2F)C1 (configuration not stated)	-4.31
N/C(=N\OC(=O)c1ccc(Br)cc1)c1ccncc1	5.21
COc1ccc(OC)c(S(=O)(=O)N2CCC(C(=O)NCc3ccc4c(c3)OCO4)CC2)c1	-8.79
Cc1ccc2cc(CCNC(=O)c3cccs3)c(=O)[nH]c2c1C	3.08
CCOc1ccc(S(=O)(=O)N2CCN(C(=O)c3ccc(-n4cncn4)c([N+](=O)[O-])c3)CC2)cc1	-1.56
COc1ccc(N2CCN(C(c3cccs3)C(C)NS(C)(=O)=O)CC2)cc1 (configuration not stated)	-6.29
Cc1nc(N)nc(Cl)c1Cc1ccc(Cl)cc1	-7.07
COc1ccc(Cc2c(C)nc(N)nc2Cl)cc1	-7.38
CCCCN(C)CCNC(=O)c1cc2cc3ccc(OC)cc3nc2o1	7.2
CCN(CC(=O)Nc1ccccc1C(F)(F)F)C(=O)CN1C(=O)NC2(CCCCC2)C1=O	-5.21
Nc1nc(SCC(=O)Nc2ccccc2Sc2ccccc2)n[nH]1	-1.42
COc1ccccc1NC(=O)CCn1cccc1	-6.32
C/C(=N\Nc1ccc2nncn2n1)c1ccco1	2.03
C/C(=N\Nc1ccc2nncn2n1)c1cccs1	4.31
O=C(Nc1csc(Cc2c(Cl)cccc2Cl)n1)NN1CCOCC1	-0.65
CN1CCN(CCCNC(=O)Nc2ccc([N+](=O)[O-])cc2)CC1	1.78

SMILES	inhibition [%]
O=C(NCCCN1CCCC1)Nc1ccc(F)cc1	2.17
COCC(=O)NNC(=O)Cc1ccc(Cl)cc1	-2.72
CC(C)COc1ccc(Cc2cnc(N)nc2N)cc1	15.8
CC(C)Oc1ccc(Cc2cnc(=S)[nH]c2N)cc1	7.33
CCSc1ccccc1C(=O)N=C1NC(=O)CC2C(=O)NCCN12 (configuration not stated)	1.96
O=C(COc1ccc(C(=S)N2CCOCC2)cc1)Nc1ccccc1C(F)(F)F	-0.77
O=C(NCCCNC(=O)c1ccc(-c2cc(Cl)ccc2Cl)o1)c1cnccn1	9.68
COc1cccc(C(=O)NC2=NCCS2)c1OC	2.77
CCOC(=O)Nc1c2ccccc2nc2ccccc12	-6.02
O=C(O)c1ccc(Nc2c3ccccc3nc3ccccc23)cc1	4.42
CC(=O)C1=C(C)NC(=O)NC1c1ccccc1OCC(=O)NCCc1ccccc1 (configuration not stated)	2.94
Cc1nc2ccc(Br)cn2c1C(=O)N/N=C\c1ccccc1[N+](=O)[O-]	-1.1
O=C(COc1ccc(Cl)cc1Cl)N1CCCCCC1	3.1
FC(F)(F)c1ccc(N/N=C/c2cccnc2)nc1	-6.21
O=C(Nc1ccc(Cl)c(Cl)c1)Nc1nccs1	0.93
Cc1csc(N/N=C\c2cccnc2)n1	-7.97
CC(=O)Nc1sc(N/N=C\c2cccc(Cl)c2)nc1-c1cccs1	-2.74
C(=N\c1nccs1)/c1cccnc1	10.7
O=C(Nc1ccc(Cl)cc1)Nc1nccs1	-2.29
Clc1cccc(Cl)c1/C=N\Nc1nccs1	-7.79
Fc1cccc(/C=N/Nc2ccccn2)c1	-0.26
